The full list was thinned out, with hits kept by preference.
SARS PLP yeast = blocks SARS-CoV papain-like protease in a yeast assay | 330,000 tested, 0.19% active | S. cerevisiae expressing SARS-CoV PLpro, growth rescue | AID 485353 | Potency, µM (highest dose often 32.9 µM), usual class: activators; note: nearly all actives have a fitted effect of over 55% in size
Shiga inhibitor = blocks Shiga toxin action in Vero cells; 290,000 tested, 9.2% active; AID 2315; Vero cells, Shiga toxin protein synthesis inhibition reporter; inhibition, % at 38.7 µM; in the data active = inhibition mostly above about 28%, no sharp cut-off; inactive = mostly below about 43%
TbPYK inhibitor = inhibitors of Trypanosoma brucei pyruvate kinase | Q57TT1 | TbPYK enzyme, Kinase-Glo Plus ATP luminescence, 45 min | Potency, µM (top dose mostly 76.8 µM), usual class: inhibitors | 410,000 tested, 0.12% active | AID 624173; active = well fitted curve in the direction sought with a large enough effect; inconclusive = small, poorly fitted or top-dose-only effect, or another doubt; inactive = no such curve, though single readings can be large; an effect the other way counts as inactive or inconclusive; note: nearly all actives have a fitted effect of over 50% in size
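Screened from lowest to highest concentration, compounds were pinned into TbPYK/substrate mixtures, and ADP (130 uM final) was added. Plates sat at room temperature for 45 min prior to Kinase-Glo Plus detection by luminescence.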
Cycloheximide cs = counter-screen for Shiga toxin inhibitors: cycloheximide protein synthesis inhibition; cell reporter, cycloheximide protein synthesis inhibition counterscreen; 300,000 tested, 12% active; max response, %; in the data active = max response mostly above about 13%, no sharp cut-off; inactive = mostly below about 14%; note: read at 38.3 µM for the half of the compounds with a filed dose
NS1 function inh = influenza NS1 inhibition; 270,000 tested, 0.4% active; AID 2326; Potency, µM (highest dose often 46.1 µM); note: actives are rising curves; nearly all actives have a fitted effect of over 50% in size
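S. cerevisiae expressing influenza A NS1, grown in glucose, washed, then diluted 1:100 into pH 6.0 -URA galactose medium with 23 nl compound. Growth recovery read as OD600; NS1-free strain serves as control.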
LmPK inhibitor = inhibitors of Leishmania mexicana pyruvate kinase. purified LmPK, Kinase-Glo ATP luminescence, 1 h. Potency, µM (doses to about 57.5 µM), most hits filed as inhibitors. 290,000 tested, 0.37% active; active = well fitted curve in the direction sought with a large enough effect; inconclusive = small, poorly fitted or top-dose-only effect, or another doubt; inactive = no such curve, though single readings can be large; an effect the other way counts as inactive or inconclusive
Target sequence (Q27686 whole entry, looked up): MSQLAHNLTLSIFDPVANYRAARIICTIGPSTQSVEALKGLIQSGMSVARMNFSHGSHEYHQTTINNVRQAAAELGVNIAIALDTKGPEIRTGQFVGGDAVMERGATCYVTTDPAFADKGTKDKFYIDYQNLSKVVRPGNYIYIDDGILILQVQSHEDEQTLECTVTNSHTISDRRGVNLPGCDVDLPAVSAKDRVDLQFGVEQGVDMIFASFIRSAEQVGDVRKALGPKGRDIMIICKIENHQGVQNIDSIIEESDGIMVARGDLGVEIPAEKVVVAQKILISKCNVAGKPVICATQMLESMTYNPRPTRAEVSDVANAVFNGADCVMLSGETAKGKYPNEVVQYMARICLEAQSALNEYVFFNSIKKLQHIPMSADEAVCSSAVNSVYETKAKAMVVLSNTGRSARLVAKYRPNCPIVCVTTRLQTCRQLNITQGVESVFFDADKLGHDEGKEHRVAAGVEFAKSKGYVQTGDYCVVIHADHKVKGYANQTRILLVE
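Screened at intermediate enzyme activity to detect both inhibitors and activators: LmPK at 0.1 nM, with a 0.5 nM enzyme column as activation reference. PEP 0.5 mM, ADP 0.1 mM; ATP detected by luminescence after 1 h.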
Large screens that a line does not name were inactive. Unless noted, calls come from the whole dose curve.

COc1ccccc1Cn1c(-c2ccco2)nc2nc3ccccc3nc21	none (no result: SARS PLP yeast, Shiga inhibitor, Cycloheximide cs, LmPK inhibitor)
c1ccc(C2Nc3ccccc3-c3nc4ccccc4n32)nc1 (stereo not drawn)	none
Cc1ccc(C)n1-c1ccc(C(=O)NN)s1	Shiga inhibitor 26, Cycloheximide cs 26 (no result: NS1 function inh)
O=C1NCCN/C1=C\C(=O)c1ccc(Cl)cc1	Shiga inhibitor 67, Cycloheximide cs 55
O=C(Nc1cc(Cl)ccc1O)c1cc(-c2ccco2)on1	Shiga inhibitor 80, Cycloheximide cs 40
O=C(CCSCc1cnn(-c2ccccc2)c1-n1cccc1)NCc1ccc(Cl)cc1	none (no result: SARS PLP yeast, Shiga inhibitor, Cycloheximide cs, NS1 function inh, LmPK inhibitor)
O=C(Cc1ccccc1)Nc1ccc(Cl)cn1	Cycloheximide cs 23
Cc1ccnc(SCc2cn3c(C)cccc3n2)n1	Cycloheximide cs 26
CC(=O)N=c1sccn1CC(O)c1ccc(Br)cc1 (stereo not drawn)	none
Cc1ccc(/C=C2\C(=O)Nc3ccccc32)o1	TbPYK inhibitor inconclusive, Cycloheximide cs 18
Cc1cc(C(=O)Nc2ccc(Cl)cc2)on1	Shiga inhibitor 58.4, Cycloheximide cs 22.7
O=C(NC(=S)Nc1ccc(N2CCOCC2)cc1)c1ccc(Cl)cc1	none
Cc1ccc(/C=N/Nc2ncnc3nc[nH]c23)cc1	Shiga inhibitor 147, Cycloheximide cs 38
COCC(=O)n1nc(-c2ccc(Cl)cc2)nc1NCc1ccc(F)cc1	Shiga inhibitor 48.2, Cycloheximide cs 38.4
CCn1nc(C)c(/C=N/NC(=O)c2ccoc2C)c1C	SARS PLP yeast inconclusive, TbPYK inhibitor inconclusive, Cycloheximide cs 25, LmPK inhibitor inconclusive
Cc1ccc(NC(=O)c2c3c(nc4ccccc24)CCC3)cc1S(=O)(=O)N(C)C	Shiga inhibitor 50, Cycloheximide cs 37 (no result: NS1 function inh)
CC(/C=C/c1ccc(OCc2ccccc2)cc1)=N\O	Shiga inhibitor 77, Cycloheximide cs 60
COc1cc2c(cc1OC)CN(c1ccc(F)cc1[N+](=O)[O-])CC2	Shiga inhibitor 72, Cycloheximide cs 30
CCN(CC(=O)Nc1ccc2c(c1)OCCO2)S(=O)(=O)c1ccc(C)cc1	none
COc1cc(/C=N/NC(=O)/C(=C\c2ccc3c(c2)OCO3)NC(=O)c2ccccc2)ccc1O	none
CCCCCCCCNC(=O)c1cnsn1	none
CCOc1ncccc1C(=O)Nc1nc(SC)ns1	Shiga inhibitor 66, Cycloheximide cs 28 (no result: NS1 function inh)
NC(=O)C(=CNc1nc(-c2ccc(Cl)c(Cl)c2)cs1)C(N)=O	none (no result: TbPYK inhibitor)
Clc1cccc(-c2ccc3ncnc(NCc4cccs4)c3c2)c1	none (no result: Shiga inhibitor, Cycloheximide cs, NS1 function inh, LmPK inhibitor)
Nc1ccc(-c2nc3ncccc3o2)cc1	Shiga inhibitor 31, Cycloheximide cs 34
Cc1ccccc1Nc1nc(-c2ccccc2)c(C(=O)Nc2cccnc2)s1	Cycloheximide cs 15.6
CCN(C(=O)c1cccs1)c1nc(-c2ccc(OC)cc2)cs1	Shiga inhibitor 101, Cycloheximide cs 43 (no result: NS1 function inh)
CC(=O)Nc1cccc(C(=O)NCCc2ccco2)c1	Shiga inhibitor 78, Cycloheximide cs 26
O=C(Nc1ccccc1)c1ccc(-c2ccc(Br)cc2)o1	Shiga inhibitor 54, Cycloheximide cs 38
CCOC(=O)c1cnn(-c2nc(C)cc(C)n2)c1N	none
CC(=O)Nc1ccc(C(=O)/C=C/c2ccco2)cc1	none
CCCn1c(NC(=O)c2ccccc2Br)nc2ccccc21	Cycloheximide cs 17.9 (no result: NS1 function inh)
COC(=O)c1ccc(CNC(=O)c2ccc3c(c2)OCCO3)cc1	Cycloheximide cs 19
Cc1ccc(N=Cc2nc(-c3ccco3)oc2O)cc1	Shiga inhibitor 101, Cycloheximide cs 29
COc1ccccc1/C=C/C(=O)NCCC1=CCCCC1	Shiga inhibitor 118, Cycloheximide cs 29
O=C(/C=C/c1cccs1)Nc1ccncc1	Shiga inhibitor 63, Cycloheximide cs 44
CC(NC(=O)c1ccc([N+](=O)[O-])o1)C1CC2CCC1C2 (stereo not drawn)	none (no result: Shiga inhibitor, Cycloheximide cs, NS1 function inh, LmPK inhibitor)
O=C1/C(=C/c2cccnc2)CCC/C1=C\c1cccnc1	none
Cc1cccc(NC(=O)Nc2ccc(C)c(C)c2)n1	Shiga inhibitor 54, Cycloheximide cs 24
CCc1ccc(NC(=O)c2cc3ccccn3n2)cc1	none (no result: SARS PLP yeast, Shiga inhibitor, Cycloheximide cs, NS1 function inh, LmPK inhibitor)
CCOC(=O)CN1C(=O)N[C@@H](c2cccc(F)c2)C(C(=O)OC)=C1C	none (no result: SARS PLP yeast, Shiga inhibitor, Cycloheximide cs, NS1 function inh)

High-throughput results deposited in PubChem BioAssay by National Center for Advancing Translational Sciences (NCATS).
